In PubChem BioAssay (Tox21):
Inconclusive results are not listed. Entries that show only a call come without a potency. Values without a mark were called inactive. Active and inactive are the calls of the source. Unless noted, calls follow the shape of the dose curve; as a rule, active = well fitted curve in the direction sought with a large enough effect in the repeat runs; inconclusive = weak or mixed curves; inactive = no such curve, though single readings can be large; an effect the other way counts as inactive or inconclusive.

Columns and labels:
[1] = qHTS assay to identify small molecule antagonists of the retinoid acid receptor (RAR) signaling pathway - cell viability counter screen (AID 1159551); also: nearly all actives have a fitted effect of over 35% in size
How it was run: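 Cytotoxicity counter screen in C3RL4 cells: 6 h compound exposure with 1 uM retinol (final), viability from cellular ATP by luminescence.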

[2] = qHTS assay to identify small molecule antagonists of the retinoic acid receptor (RAR) signaling pathway (AID 1159552; also: nearly all actives have a fitted effect of over 50% in size)
How it was run: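 Luminescence from a RARE luciferase reporter in C3RL4 cells served as read-out. Cells received compounds together with 1 uM final retinol and incubated 6 hr at 37 C before detection reagent was added for 30 min at room temperature.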

[3] = qHTS assay to identify small molecule agonists of the retinoic acid receptor (RAR) signaling pathway (AID 1159553)
How it was run: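 Agonist activity was scored in C3RL4 cells bearing a retinoic acid response element luciferase construct. Cells were treated with compounds for 6 hr at 37 C, and luciferase signal was measured as luminescence.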

[4] = qHTS assay to identify small molecule antagonists of the estrogen related receptor (ERR) signaling pathway from Tox21 library - cell viability counter screen (AID 1224834); also: nearly all actives have a fitted effect of over 30% in size
How it was run: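 Cytotoxicity of test substances is gauged in the same ERR cells used for the antagonist screen, after 17.5 h of compound treatment at 37 C, by CellTiter-Fluor fluorescence measured after 30 min.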

[5] = molecular target: Luciferin 4-monooxygenase (Photinus pyralis) (UniProt P08659); assay: qHTS assay to identify small molecule inhibitors of firefly luciferase (AID 1224835); also: series mostly up to about 120 µM; nearly all actives have a fitted effect of over 25% in size
Chain of Luciferin 4-monooxygenase (Photinus pyralis) (P08659 whole entry, looked up): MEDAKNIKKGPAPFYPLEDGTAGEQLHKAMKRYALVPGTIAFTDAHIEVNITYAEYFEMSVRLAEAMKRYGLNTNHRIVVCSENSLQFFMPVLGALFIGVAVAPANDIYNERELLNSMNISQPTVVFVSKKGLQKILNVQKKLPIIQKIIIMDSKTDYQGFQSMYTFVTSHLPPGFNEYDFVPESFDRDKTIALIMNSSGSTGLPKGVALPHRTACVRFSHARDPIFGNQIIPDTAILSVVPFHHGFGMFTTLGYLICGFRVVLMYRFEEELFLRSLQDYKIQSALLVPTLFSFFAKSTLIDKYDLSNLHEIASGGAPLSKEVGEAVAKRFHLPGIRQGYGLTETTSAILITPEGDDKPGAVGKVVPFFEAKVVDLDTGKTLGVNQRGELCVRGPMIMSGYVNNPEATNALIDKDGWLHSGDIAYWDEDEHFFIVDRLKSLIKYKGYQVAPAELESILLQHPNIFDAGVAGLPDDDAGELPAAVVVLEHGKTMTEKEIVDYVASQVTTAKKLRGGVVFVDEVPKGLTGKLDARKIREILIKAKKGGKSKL
How it was run: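 Quantitative HTS format; KM concentrations of both substrates. Purified P. pyralis FLuc activity quantified from luminescence images.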

[6] = qHTS assay to identify small molecule agonists of the constitutive androstane receptor (CAR) signaling pathway - cell viability counter screen (AID 1224836); also: series mostly up to about 92 µM; nearly all actives have a fitted effect of over 45% in size
How it was run: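 Viability read-out: CellTiter-Fluor fluorescence after 23 h compound exposure at 37 C/5% CO2 in double-stable HepG2-CYP2B6-hCAR cells, with PK11195 present at 0.75 uM final; compounds tested in 15-point titration.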

[7] = qHTS assay to identify small molecule antagonists of the constitutive androstane receptor (CAR) signaling pathway - cell viability counter screen (AID 1224837); also: series mostly up to about 92 µM; nearly all actives have a fitted effect of over 45% in size
How it was run: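 Multiplexed cytotoxicity read-out for the CAR antagonist screen: double-stable HepG2-CYP2B6-hCAR cells co-treated with 50 nM CITCO (final) and compound over 15 concentrations, incubated 23 hr, then assessed by CellTiter-Fluor fluorescence.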

[8] = molecular target: Nuclear receptor subfamily 1 group I member 3 (Homo sapiens) (UniProt Q14994); assay: qHTS assay to identify small molecule antagonists of the constitutive androstane receptor (CAR) signaling pathway (AID 1224838); also: nearly all actives have a fitted effect of over 40% in size; also: potency is read from the fitted curve at half-maximal effect
Chain of Nuclear receptor subfamily 1 group I member 3 (Homo sapiens) (Q14994 whole entry, looked up): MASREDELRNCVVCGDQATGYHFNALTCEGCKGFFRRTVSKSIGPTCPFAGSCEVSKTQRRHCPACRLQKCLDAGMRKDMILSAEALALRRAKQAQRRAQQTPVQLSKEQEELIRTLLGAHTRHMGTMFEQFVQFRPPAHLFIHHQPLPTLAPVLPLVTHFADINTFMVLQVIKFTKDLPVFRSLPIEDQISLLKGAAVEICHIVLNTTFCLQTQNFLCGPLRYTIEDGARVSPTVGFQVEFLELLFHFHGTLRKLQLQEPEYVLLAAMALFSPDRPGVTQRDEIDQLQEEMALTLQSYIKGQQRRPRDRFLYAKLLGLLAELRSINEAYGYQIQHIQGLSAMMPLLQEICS
How it was run: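 Compounds were titrated across 15 concentrations onto HepG2 cells double-stably expressing hCAR and a CYP2B6-2.2kb reporter, together with 50 nM CITCO (final). After 24 h at 37 C, luciferase activity was measured by luminescence.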

[9] = molecular target: Nuclear receptor subfamily 1 group I member 3 (Homo sapiens) (UniProt Q14994); assay: qHTS assay to identify small molecule agonists of the constitutive androstane receptor (CAR) signaling pathway (AID 1224839); also: nearly all actives have a fitted effect of over 15% in size; also: potency is read from the fitted curve at half-maximal effect
How it was run: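 Luminescence read-out (ONE-Glo, 30 min, room temperature) from double-stable HepG2-CYP2B6-hCAR cells exposed 24 h to 15-point compound series in presence of 0.75 uM PK11195 final.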

[10] = qHTS assay to identify small molecule antagonists of the estrogen related receptor signaling pathway with the pleiotropic PPARgamma coactivator (PGC) from Tox21 10K library - cell viability counter screen (AID 1224840; active = well fitted cell-killing curve with a large enough effect in the repeat runs, not every such curve was filed as active; also: nearly all actives have a fitted effect of over 40% in size)
How it was run: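 Step one, plate 2,000 PGC/ERR cells per well; step two, incubate 6 h at 37 C/5% CO2; step three, pin-transfer compounds; step four, incubate 17.5 h; step five, add CellTiter-Fluor and read fluorescence after 30 min.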

[11] = qHTS assay to identify small molecule agonists of the RXR signaling pathway - cell viability counter screen (AID 1159529); also: nearly all actives have a fitted effect of over 50% in size; also: potency is read from the fitted curve at half-maximal effect
How it was run: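 Luminescence from CellTiter-Glo (30 min, RT) measured viability in the same wells as the beta-lactamase reporter readout. Cells: GeneBLAzer RXR-alpha HEK 293T, 2% charcoal-stripped FBS. Compound exposure 16 hr, 37 C.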

[12] = qHTS assay to identify small molecule agonists of the estrogen related receptor signaling pathway with the pleiotropic PPARgamma coactivator (PGC) from Tox21 10K library (AID 1224842); also: nearly all actives have a fitted effect of over 15% in size
How it was run: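 PGC/ERR reporter cells (NTP line) were seeded 2,000 per well, rested 6 h at 37 C/5% CO2, then pin-dosed with compounds in DMSO for 18 h at 37 C; luciferase read by One-Glo luminescence after 30 min at room temperature.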

[13] = qHTS assay to identify small molecule antagonists of the estrogen related receptor signaling pathway with the pleiotropic PPARgamma coactivator (PGC) from Tox21 10K library (AID 1224841; call rule not given here; also: series mostly up to about 92 µM; actives are mostly falling curves and most rising ones were filed inactive; nearly all actives have a fitted effect of over 50% in size)
How it was run: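 Antagonism in this quantitative HTS is taken from loss of luciferase signal in PGC/ERR cells. Cells (2,000/well) are treated with compounds in DMSO after a 6 h settling period and read by One-Glo luminescence after 18 h.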

## c1ccc(CN(Cc2ccccc2)Cc2ccccc2)cc1
[1]
  outcome: inactive
[2]
  outcome: inactive
[3]
  Potency: inactive
[4]
  Potency: inactive
[5]
  Potency: inactive
[6]
  Potency: inactive
[7]
  Potency: inactive
[8]
  Potency: inactive
[9]
  Potency: inactive
[10]
  Potency: inactive

## SCCOCCOCCS
[1]
  outcome: inactive
[4]
  Potency: inactive
[5]
  Potency: inactive
[6]
  Potency: inactive
[7]
  Potency: inactive
[8]
  Potency: inactive
[9]
  Potency: inactive
[10]
  Potency: inactive

## NC(=O)c1ccccc1C(N)=O
[11]
  Potency: 34.8 µM (active)
[1]
  outcome: inactive
[4]
  Potency: inactive
[6]
  Potency: inactive
[7]
  Potency: inactive
[8]
  Potency: 30.8 µM (active)
[9]
  Potency: inactive
[12]
  Potency: inactive

## COc1cccc([C@H](O)C2CCN(CCc3ccc(F)cc3)CC2)c1OC
[1]
  outcome: inactive
[2]
  outcome: inactive
[3]
  Potency: inactive
[4]
  Potency: inactive
[5]
  Potency: inactive
[6]
  Potency: inactive
[7]
  Potency: inactive

## Clc1nc2ccccc2nc1Cl
[11]
  Potency: inactive
[3]
  Potency: inactive
[4]
  Potency: inactive
[5]
  Potency: inactive
[6]
  Potency: inactive
[7]
  Potency: inactive
[10]
  Potency: inactive

## CC(C)=CCC[C@H](C)CCO
[11]
  Potency: inactive
[2]
  outcome: inactive
[3]
  Potency: inactive
[4]
  Potency: inactive
[5]
  Potency: inactive
[6]
  Potency: inactive
[10]
  Potency: inactive

## CC(=O)Nc1ccccc1O
[11]
  Potency: inactive
[1]
  outcome: inactive
[4]
  Potency: inactive
[6]
  Potency: inactive
[7]
  Potency: inactive
[8]
  Potency: inactive
[9]
  Potency: inactive
[10]
  Potency: inactive

## O=C(Cl)c1ccc(F)c(Cl)c1
[1]
  outcome: inactive
[3]
  Potency: inactive
[4]
  Potency: inactive
[5]
  Potency: inactive
[6]
  Potency: inactive
[8]
  Potency: inactive
[9]
  Potency: inactive
[10]
  Potency: inactive
[12]
  Potency: inactive

## CC(C)CCCCCCCOC(=O)c1ccc(C(=O)OCCCCCCCC(C)C)c(C(=O)OCCCCCCCC(C)C)c1
[1]
  outcome: inactive
[4]
  Potency: inactive
[5]
  Potency: inactive
[6]
  Potency: inactive
[7]
  Potency: inactive
[8]
  Potency: inactive
[9]
  Potency: inactive
[10]
  Potency: inactive
[12]
  Potency: inactive

## C=C[Si](OCC)(OCC)OCC
[11]
  Potency: inactive
[1]
  outcome: inactive
[4]
  Potency: inactive
[6]
  Potency: inactive
[7]
  Potency: inactive
[10]
  Potency: inactive

## CC/C=C\CCO
[11]
  Potency: inactive
[1]
  outcome: inactive
[4]
  Potency: inactive
[5]
  Potency: inactive
[6]
  Potency: inactive
[13]
  Potency: inactive

## O=C1CCCN1CCO
[1]
  outcome: inactive
[3]
  Potency: inactive
[4]
  Potency: inactive
[5]
  Potency: inactive
[6]
  Potency: inactive
[7]
  Potency: inactive
[8]
  Potency: inactive
[9]
  Potency: inactive
[10]
  Potency: inactive

## Sc1nc(S)nc(S)n1
[11]
  Potency: inactive
[1]
  outcome: inactive
[4]
  Potency: inactive
[6]
  Potency: inactive
[7]
  Potency: inactive
[10]
  Potency: inactive
[13]
  Potency: inactive
[12]
  Potency: inactive

## CCCCCCC/C=C/C=O
[1]
  outcome: inactive
[3]
  Potency: inactive
[4]
  Potency: inactive
[6]
  Potency: inactive
[7]
  Potency: inactive
[8]
  Potency: inactive
[9]
  Potency: inactive
[10]
  Potency: inactive

## COc1ccnc2c1CCCCC2S(=O)c1nc2ccccc2[nH]1 (configuration not stated)
[1]
  outcome: inactive
[2]
  outcome: inactive
[4]
  Potency: inactive
[6]
  Potency: inactive
[7]
  Potency: inactive
[8]
  Potency: inactive
[9]
  Potency: 23.7 µM (active)
